# Key:
# [1] = target: Serine/threonine-protein kinase MRCK alpha (Homo sapiens) (UniProt Q5VT25); conditions: at 0.1 µM
# [2] = target: Serine/threonine-protein kinase MRCK alpha (Homo sapiens) (UniProt Q5VT25); conditions: at 1 µM
# [3] = target: Serine/threonine-protein kinase MRCK beta (Homo sapiens) (UniProt Q9Y5S2); conditions: at 0.1 µM
# [4] = target: Serine/threonine-protein kinase MRCK beta (Homo sapiens) (UniProt Q9Y5S2); conditions: at 1 µM
# [5] = target: Ribosomal protein S6 kinase alpha-5 (Homo sapiens) (UniProt O75582); conditions: at 0.1 µM
# [6] = target: Ribosomal protein S6 kinase alpha-5 (Homo sapiens) (UniProt O75582); conditions: at 1 µM
# [7] = target: Ribosomal protein S6 kinase alpha-4 (Homo sapiens) (UniProt O75676); conditions: at 0.1 µM
# [8] = target: Ribosomal protein S6 kinase alpha-4 (Homo sapiens) (UniProt O75676); conditions: at 1 µM
# [9] = target: Ribosomal protein S6 kinase beta-1 (Homo sapiens) (UniProt P23443); conditions: at 0.1 µM
# [10] = target: Ribosomal protein S6 kinase beta-1 (Homo sapiens) (UniProt P23443); conditions: at 1 µM
# [11] = target: T1, 3-phosphoinositide-dependent protein kinase 1 (Homo sapiens) (UniProt O15530); conditions: at 0.1 µM;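 further: values are mean inhibition of PDK1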
# T1 sequence (whole entry): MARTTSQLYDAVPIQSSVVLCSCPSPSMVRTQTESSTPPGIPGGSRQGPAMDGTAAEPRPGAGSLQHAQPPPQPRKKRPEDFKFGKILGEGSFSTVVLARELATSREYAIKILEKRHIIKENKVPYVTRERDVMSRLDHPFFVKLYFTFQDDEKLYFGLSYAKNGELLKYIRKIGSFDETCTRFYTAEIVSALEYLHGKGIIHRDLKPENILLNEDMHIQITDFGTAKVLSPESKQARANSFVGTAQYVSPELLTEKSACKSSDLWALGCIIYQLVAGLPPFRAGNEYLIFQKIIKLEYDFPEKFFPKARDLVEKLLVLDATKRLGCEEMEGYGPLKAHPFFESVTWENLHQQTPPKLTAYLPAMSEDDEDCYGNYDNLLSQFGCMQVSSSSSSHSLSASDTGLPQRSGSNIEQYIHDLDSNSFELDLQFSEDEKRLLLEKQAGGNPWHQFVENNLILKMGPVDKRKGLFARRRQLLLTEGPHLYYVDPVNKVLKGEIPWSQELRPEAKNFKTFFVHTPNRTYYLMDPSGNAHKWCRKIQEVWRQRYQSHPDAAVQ
# [12] = target: cAMP-dependent protein kinase catalytic subunit alpha (Homo sapiens) (UniProt P17612); conditions: at 0.1 µM
# [13] = target: cAMP-dependent protein kinase catalytic subunit alpha (Homo sapiens) (UniProt P17612); conditions: at 1 µM
# [14] = target: Protein kinase C alpha type (Homo sapiens) (UniProt P17252); conditions: at 0.1 µM
# [15] = target: Protein kinase C alpha type (Homo sapiens) (UniProt P17252); conditions: at 1 µM
# [16] = target: Protein kinase C beta type (Homo sapiens) (UniProt P05771); conditions: at 0.1 µM
# [17] = target: Protein kinase C beta type (Homo sapiens) (UniProt P05771); conditions: at 1 µM
# [18] = target: Protein kinase C eta type (Homo sapiens) (UniProt P24723); conditions: at 0.1 µM
# [19] = target: Protein kinase C eta type (Homo sapiens) (UniProt P24723); conditions: at 1 µM
# [20] = target: Protein kinase C gamma type (Homo sapiens) (UniProt P05129); conditions: at 0.1 µM;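 further: values are mean percent inhibition of PKC gamma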
# Sequence of Serine/threonine-protein kinase MRCK alpha (Homo sapiens) (Q5VT25 whole entry): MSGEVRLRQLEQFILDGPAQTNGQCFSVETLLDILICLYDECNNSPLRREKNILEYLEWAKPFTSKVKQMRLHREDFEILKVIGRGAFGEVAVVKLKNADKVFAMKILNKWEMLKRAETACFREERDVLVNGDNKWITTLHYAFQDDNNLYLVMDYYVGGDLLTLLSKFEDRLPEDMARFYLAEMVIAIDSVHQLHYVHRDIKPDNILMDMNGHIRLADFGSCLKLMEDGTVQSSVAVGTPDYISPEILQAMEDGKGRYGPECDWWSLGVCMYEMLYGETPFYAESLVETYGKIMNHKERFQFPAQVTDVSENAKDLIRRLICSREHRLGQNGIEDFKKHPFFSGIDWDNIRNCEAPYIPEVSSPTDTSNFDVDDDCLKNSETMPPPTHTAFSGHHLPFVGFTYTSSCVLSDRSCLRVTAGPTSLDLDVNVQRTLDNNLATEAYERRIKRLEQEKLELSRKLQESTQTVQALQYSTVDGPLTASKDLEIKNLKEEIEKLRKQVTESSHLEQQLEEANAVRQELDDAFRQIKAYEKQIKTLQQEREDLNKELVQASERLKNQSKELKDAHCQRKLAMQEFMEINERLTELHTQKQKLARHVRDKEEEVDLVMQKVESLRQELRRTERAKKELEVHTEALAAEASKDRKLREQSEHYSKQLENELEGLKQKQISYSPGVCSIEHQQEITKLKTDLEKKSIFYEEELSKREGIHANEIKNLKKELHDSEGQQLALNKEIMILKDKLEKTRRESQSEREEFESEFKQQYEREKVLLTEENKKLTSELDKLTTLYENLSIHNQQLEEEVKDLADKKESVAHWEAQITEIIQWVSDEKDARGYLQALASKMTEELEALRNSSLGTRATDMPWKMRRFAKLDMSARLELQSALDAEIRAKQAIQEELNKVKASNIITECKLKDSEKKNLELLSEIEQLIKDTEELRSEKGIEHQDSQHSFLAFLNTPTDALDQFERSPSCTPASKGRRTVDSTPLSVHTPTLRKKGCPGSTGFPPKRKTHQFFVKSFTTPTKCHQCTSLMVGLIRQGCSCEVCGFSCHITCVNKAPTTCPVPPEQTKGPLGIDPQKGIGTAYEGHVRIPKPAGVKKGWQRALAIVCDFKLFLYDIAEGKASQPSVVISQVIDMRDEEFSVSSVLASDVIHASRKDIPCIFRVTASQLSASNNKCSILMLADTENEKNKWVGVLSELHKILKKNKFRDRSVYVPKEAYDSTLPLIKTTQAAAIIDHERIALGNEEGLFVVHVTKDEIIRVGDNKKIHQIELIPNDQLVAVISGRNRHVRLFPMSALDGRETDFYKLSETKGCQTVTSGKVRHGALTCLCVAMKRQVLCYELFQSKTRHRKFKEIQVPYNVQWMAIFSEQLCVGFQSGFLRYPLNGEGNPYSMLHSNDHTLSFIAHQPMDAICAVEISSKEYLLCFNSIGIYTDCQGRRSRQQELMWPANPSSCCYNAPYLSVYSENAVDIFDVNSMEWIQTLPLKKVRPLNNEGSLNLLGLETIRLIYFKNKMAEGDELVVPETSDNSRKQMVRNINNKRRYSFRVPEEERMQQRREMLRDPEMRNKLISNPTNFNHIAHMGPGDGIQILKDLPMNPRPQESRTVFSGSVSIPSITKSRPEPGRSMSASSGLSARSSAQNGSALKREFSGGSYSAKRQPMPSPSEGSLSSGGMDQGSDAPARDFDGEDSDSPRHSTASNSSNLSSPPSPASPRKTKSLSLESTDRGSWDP
# Sequence of Ribosomal protein S6 kinase beta-1 (Homo sapiens) (P23443 whole entry, looked up): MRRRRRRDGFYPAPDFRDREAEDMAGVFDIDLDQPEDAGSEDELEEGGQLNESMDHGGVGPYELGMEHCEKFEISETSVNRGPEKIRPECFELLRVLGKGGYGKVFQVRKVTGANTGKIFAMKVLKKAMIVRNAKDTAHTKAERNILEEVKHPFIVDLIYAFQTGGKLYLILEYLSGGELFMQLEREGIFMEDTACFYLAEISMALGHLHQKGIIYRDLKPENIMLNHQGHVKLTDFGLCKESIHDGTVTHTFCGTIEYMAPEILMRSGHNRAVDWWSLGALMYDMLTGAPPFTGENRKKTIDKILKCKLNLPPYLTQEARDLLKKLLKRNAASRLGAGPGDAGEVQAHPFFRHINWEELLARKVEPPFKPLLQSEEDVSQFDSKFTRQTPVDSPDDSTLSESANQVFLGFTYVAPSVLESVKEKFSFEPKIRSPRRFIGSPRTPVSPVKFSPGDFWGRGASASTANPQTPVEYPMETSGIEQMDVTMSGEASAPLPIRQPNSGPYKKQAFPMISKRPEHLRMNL
# Sequence of Protein kinase C eta type (Homo sapiens) (P24723 whole entry): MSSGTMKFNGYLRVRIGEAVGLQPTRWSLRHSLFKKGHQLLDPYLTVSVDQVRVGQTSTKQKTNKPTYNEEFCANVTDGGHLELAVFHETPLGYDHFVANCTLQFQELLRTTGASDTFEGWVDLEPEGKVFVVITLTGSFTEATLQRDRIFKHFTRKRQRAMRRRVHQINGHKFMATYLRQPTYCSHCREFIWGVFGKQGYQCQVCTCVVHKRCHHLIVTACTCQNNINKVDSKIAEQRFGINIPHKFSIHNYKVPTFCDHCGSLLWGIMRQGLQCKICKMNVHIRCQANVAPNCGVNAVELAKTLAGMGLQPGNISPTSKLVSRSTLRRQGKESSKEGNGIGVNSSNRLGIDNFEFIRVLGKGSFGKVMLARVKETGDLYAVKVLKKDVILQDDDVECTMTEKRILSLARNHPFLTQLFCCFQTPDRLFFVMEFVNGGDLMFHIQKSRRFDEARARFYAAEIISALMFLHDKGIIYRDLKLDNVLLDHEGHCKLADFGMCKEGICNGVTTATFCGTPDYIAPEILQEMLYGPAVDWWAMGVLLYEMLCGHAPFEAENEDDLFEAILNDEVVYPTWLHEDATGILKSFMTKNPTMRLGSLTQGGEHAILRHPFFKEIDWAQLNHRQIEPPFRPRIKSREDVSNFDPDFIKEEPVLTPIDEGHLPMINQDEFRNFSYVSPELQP
# Sequence of Ribosomal protein S6 kinase alpha-5 (Homo sapiens) (O75582 whole entry, looked up): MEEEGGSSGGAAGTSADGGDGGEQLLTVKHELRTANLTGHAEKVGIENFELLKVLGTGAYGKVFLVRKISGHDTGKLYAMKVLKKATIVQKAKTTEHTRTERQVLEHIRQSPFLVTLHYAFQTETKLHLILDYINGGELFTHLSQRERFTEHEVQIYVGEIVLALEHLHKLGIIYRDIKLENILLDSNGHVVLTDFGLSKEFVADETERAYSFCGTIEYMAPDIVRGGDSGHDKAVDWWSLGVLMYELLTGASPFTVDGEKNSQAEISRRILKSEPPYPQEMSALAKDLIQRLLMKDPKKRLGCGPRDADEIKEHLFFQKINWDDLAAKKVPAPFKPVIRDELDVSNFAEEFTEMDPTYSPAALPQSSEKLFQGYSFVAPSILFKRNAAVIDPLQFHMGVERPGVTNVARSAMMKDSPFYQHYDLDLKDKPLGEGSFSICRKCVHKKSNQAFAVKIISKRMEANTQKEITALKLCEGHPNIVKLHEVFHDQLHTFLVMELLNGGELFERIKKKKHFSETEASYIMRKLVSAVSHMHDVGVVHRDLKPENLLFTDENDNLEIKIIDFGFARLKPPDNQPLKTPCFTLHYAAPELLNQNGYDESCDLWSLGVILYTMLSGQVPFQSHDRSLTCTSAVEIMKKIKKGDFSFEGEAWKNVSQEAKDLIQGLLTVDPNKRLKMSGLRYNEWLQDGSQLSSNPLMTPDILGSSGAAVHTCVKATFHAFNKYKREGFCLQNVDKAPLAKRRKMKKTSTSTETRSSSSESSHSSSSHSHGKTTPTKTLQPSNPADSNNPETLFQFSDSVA
# Sequence of Protein kinase C beta type (Homo sapiens) (P05771 2-671 limits assumed): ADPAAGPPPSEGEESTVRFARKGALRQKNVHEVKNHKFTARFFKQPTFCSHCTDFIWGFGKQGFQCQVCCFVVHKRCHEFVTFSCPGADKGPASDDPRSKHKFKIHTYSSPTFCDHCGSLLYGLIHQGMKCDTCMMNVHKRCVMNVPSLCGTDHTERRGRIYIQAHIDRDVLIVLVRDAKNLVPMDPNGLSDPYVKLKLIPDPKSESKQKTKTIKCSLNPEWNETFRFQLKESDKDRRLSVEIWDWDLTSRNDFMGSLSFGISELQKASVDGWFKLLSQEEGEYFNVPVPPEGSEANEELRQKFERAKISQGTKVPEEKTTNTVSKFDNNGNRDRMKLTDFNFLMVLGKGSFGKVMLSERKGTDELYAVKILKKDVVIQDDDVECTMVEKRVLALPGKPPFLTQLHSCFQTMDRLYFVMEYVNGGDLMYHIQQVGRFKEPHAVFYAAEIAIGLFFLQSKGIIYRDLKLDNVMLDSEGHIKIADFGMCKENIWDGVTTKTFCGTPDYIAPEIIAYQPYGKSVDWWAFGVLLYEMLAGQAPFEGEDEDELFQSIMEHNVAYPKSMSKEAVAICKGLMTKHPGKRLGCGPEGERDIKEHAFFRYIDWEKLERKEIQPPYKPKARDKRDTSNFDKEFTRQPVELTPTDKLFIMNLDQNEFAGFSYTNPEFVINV
SMILES,inhibition [1],inhibition [2],inhibition [3],inhibition [4],inhibition [5],inhibition [6],inhibition [7],inhibition [8],inhibition [9],inhibition [10],inhibition [11],inhibition [12],inhibition [13],inhibition [14],inhibition [15],inhibition [16],inhibition [17],inhibition [18],inhibition [19],inhibition [20]
CNC(=O)c1ncccc1Nc1nc(Nc2cc3c(cc2OC)CCCN3C(=O)CN(C)C)nc2[nH]ccc12,-0.11%,2.88%,1.2%,2.41%,3.81%,3.98%,2.93%,5.8%,2.79%,3.62%,3.18%,1.72%,2.56%,1.68%,10.7%,1.41%,1.37%,2.78%,1.52%,5.68%
COc1cccc(Nc2nccc(-c3cnn4ncccc34)n2)c1,0.93%,-0.24%,-1.65%,-1.51%,1.02%,4.32%,1.62%,10.5%,2.02%,3.93%,2.46%,1.16%,6.04%,6.2%,43.4%,0.55%,5.61%,2.46%,7.69%,-1.41%
OCCCNc1nccc(-c2c(-c3ccc(F)cc3)nn3cc(C(F)(F)F)ccc23)n1,0.26%,-1.54%,0.31%,1.86%,4.64%,4.76%,2.6%,5.75%,3.2%,2.94%,2.27%,5.3%,1.41%,0.43%,2.81%,3.23%,5.54%,3.94%,0.31%,2.28%
FC(F)(F)CNc1nccc(-c2cnn3ncccc23)n1,-2.84%,-3.89%,-0.09%,-0.68%,1.98%,1.09%,2.33%,1.58%,0.49%,0.86%,-1.1%,2.98%,2.52%,1.22%,2.56%,1.27%,1.54%,2.22%,1.8%,2%
CCn1c(-c2nonc2N)nc2cncc(C(=O)NCCNC)c21,14.6%,69.9%,23.3%,66.7%,55.2%,76.8%,35.5%,71.4%,31.9%,78.2%,1.56%,42.5%,78.2%,15.5%,58.2%,61.1%,74.4%,73.9%,93.6%,6.21%
CS(=O)(=O)CCNCc1ccoc1-c1ccc2ncnc(Nc3ccc(OCc4ccccc4)cc3)c2c1,-1.71%,-3.38%,-0.65%,-2.47%,-0.3%,-2.16%,0.88%,-1.22%,-1.12%,-1.32%,1.23%,1.55%,1.02%,-0.16%,0.23%,-0.13%,-4.5%,1.81%,-0.91%,0.57%
CCN1CCC(C(=O)Nc2n[nH]c3nnc(-c4cccc(F)c4F)cc23)CC1,-1.78%,1.74%,0.8%,-0.36%,-1.22%,-2.44%,0.41%,0.26%,-0.22%,-1.27%,-0.53%,0.16%,0.64%,-0.7%,0.27%,-0.34%,-0.14%,0.24%,0.58%,-1.51%

# From ChEMBL document CHEMBL1961873, “Compounds: GSK PKIS; Assays: Nanosyn kinase panel” (2012)
